Structures can show the parent of a compound that is named as a salt. Hit rate of the full screen: of about 2,100 compounds, about 180 (8.6%) showed an effect of 50% or more. Many of the other results were omitted from the sample, so strong results are more common in it than they were.

The experiment concerns MOLM1 and UCSD/AML1 (averaged). Briefly: cell viability relative to DMSO control (POC); higher = less growth inhibition. As to conditions: 1 µM; 72 h. The method, then:
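Primary viability screen in the 3q26 EVI1-high AML cell lines MOLM1 and UCSD/AML1 (1.5e3 cells/well, 384-well), compounds at 1 uM for 72 h. ATP CellTiter-Glo read-out given as percent of viable cells over DMSO control (POC), averaged over duplicates. DMSO was the negative control and 5 uM etoposide the positive control. This mapping covers the MicroSource Spectrum and Selleck anticancer libraries (drug names).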
Usually cell viability stands for a read-out of living cells in per cent, often relative to untreated cells. `COc1ccc2oc(-c3ccccc3)c(OC)c(=O)c2c1`: the cell viability was 98.7%.

For the compound `COc1ccc(-c2cc(=O)c3c(OC)c(OC)c(OC)cc3o2)cc1OC`, the cell viability worked out at 105%.

In the case of `COc1ccc([C@@H]2CC(=O)c3c(O)cc(O[C@@H]4O[C@H](CO[C@@H]5O[C@@H](C)[C@H](O)[C@@H](O)[C@H]5O)[C@@H](O)[C@H](O)[C@H]4O)cc3O2)cc1O`, the cell viability amounted to 92.8%.

On to `c1ccc(-c2nn3c(c2-c2ccnc4cc(OCCN5CCOCC5)ccc24)CCC3)nc1`, for which the cell viability came to 94.6%.

For `CC12CCC3C(CC3(C)C)C(C)(CCC1=O)O2` (stereo unspecified), the cell viability is 103%.

As for `C=CCSCC(N)C(=O)O` (stereo unspecified), the cell viability amounted to 121%.

In the case of `CCCCc1nc2cc(/C=C/C(=O)NO)ccc2n1CCN(CC)CC` [SB939 (Pracinostat)], the cell viability worked out at 1.57%.

Turning to `CC1=CC(=O)CC(C)(C)C1(O)/C=C/C(C)=C\C(=O)O` (mixture of isomers) [ABSCISIC ACID (cis,trans; +/-)], the cell viability came out at 102%.

Turning to `O=Cc1ccccc1O[C@@H]1O[C@H](CO)[C@@H](O)[C@H](O)[C@H]1O`, the cell viability was 102%.

With `C[C@H](NC(=O)Cc1cc(F)cc(F)c1)C(=O)N[C@H](C(=O)OC(C)(C)C)c1ccccc1`, the cell viability amounted to 76.1%.

On to `COc1cc(OC)c2c(OC)c(-c3ccc4c(c3)OCO4)c(=O)oc2c1`, for which the cell viability amounted to 101%.

For the compound `COc1cc(OC)c2c(c1)OC(c1ccccc1)CC2=O` (stereo unspecified), the cell viability stood at 105%.

Consider `COc1cc2c3cc1Oc1cc(ccc1O)C[C@@H]1c4c(cc(OC)c(O)c4Oc4ccc(cc4)C[C@@H]3N(C)CC2)CC[N+]1(C)C`, for which the cell viability stood at 100%.

Turning to `NC(=O)Nc1cc(-c2cccc(F)c2)sc1C(=O)N[C@H]1CCCNC1`, the cell viability came out at 5.84%.

With `CC(=O)O[C@H]1C[C@@H](OC(C)=O)C(C)(C)C2CC(=O)[C@]3(C)C(CC[C@@]4(C)[C@H](C(=O)O)OC(=O)C5OC543)[C@]21C` (stereo partly specified), the cell viability worked out at 89.8%.

As for `CC(=O)O[C@H]1C[C@@H](OC(C)=O)C(C)(C)[C@@H]2C[C@@H](OC(C)=O)[C@@]3(C)C4=CC(=O)O[C@@H](c5ccoc5)[C@]4(C)CC[C@@H]3[C@@]12C`, the cell viability was determined as 94.5%.

For `COC1=CC(=O)C(O)=C/C1=C\C=C\c1ccccc1`, the cell viability was determined as 95%.

Turning to `Cc1cc(O)cc(O)c1C(=O)O`, the cell viability came out at 115%.

For the compound `NCCC(=O)N[C@@H](Cc1c[nH]cn1)C(=O)O`, the cell viability amounted to 89.7%.

With `O=C(O)C1CC([C@@H]2CCCCN2)CN2CCCCC12` (stereo partly specified), the cell viability turned out to be 101%.

As to `CC(C)n1nc(-c2ccc3oc(N)nc3c2)c2c(N)ncnc21`, the cell viability came out at 21.6%.

Consider `CCN1CCN(Cc2ccc(-c3cc4c(N[C@H](C)c5ccccc5)ncnc4[nH]3)cc2)CC1`, for which the cell viability came out at 53.4%.

As for `COC(=O)c1c(C)c2c(c(C)c1O)OC(=O)c1c(C)c(Cl)c(O)c(Cl)c1O2`, the cell viability is 108%.

Turning to `O=C(Cc1cccs1)N[C@@H]1C(=O)N2C(C(=O)[O-])=C(C[n+]3ccccc3)CS[C@H]12`, the cell viability came out at 96.4%.

For the compound `COC1=CC(=O)C(C(=O)c2ccccc2)=CC1=O`, the cell viability amounted to 103%.

Consider `C[C@]1(c2nc3c(C(N)=O)cccc3[nH]2)CCCN1` [ABT-888 (Veliparib)], for which the cell viability was found to be 101%.

With `Cc1ccc(C(=O)Nc2ccc(S(=O)(=O)O)c3cc(S(=O)(=O)O)cc(S(=O)(=O)O)c23)cc1NC(=O)c1cccc(NC(=O)Nc2cccc(C(=O)Nc3cc(C(=O)Nc4ccc(S(=O)(=O)O)c5cc(S(=O)(=O)O)cc(S(=O)(=O)O)c45)ccc3C)c2)c1`, the cell viability came to 111%.

As for `Cc1ccc(NC(=O)c2cccc(C(C)(C)C#N)c2)cc1Nc1ccc2ncn(C)c(=O)c2c1`, the cell viability is 42.7%.

Regarding `COC(=O)Nc1ccc(-c2nc(N3CCOCC3)c3cnn(C4CCN(C(=O)OC)CC4)c3n2)cc1`, the cell viability was determined as 25.9%.

With `c1ccc2c(-c3cnn4cc(-c5ccc(N6CCNCC6)cc5)cnc34)ccnc2c1`, the cell viability turned out to be 37.8%.

In the case of `NC1(C(=O)O)CCCC1`, the cell viability was determined as 93.7%.

For the compound `COc1cc(C(=O)NCc2ccc(OCCN(C)C)cc2)cc(OC)c1OC`, the cell viability came out at 97.1%.

For `CC/C(=C(\c1ccccc1)c1ccc(OCCN(C)C)cc1)c1ccccc1` [Tamoxifen Citrate (Nolvadex)], the cell viability turned out to be 53.6%.

In the case of `CC/C(=C(\c1ccccc1)c1ccc(OCCN(C)C)cc1)c1ccccc1`, the cell viability was 105%.

In the case of `CN(C)Cc1c(C(=O)NCCOc2ccc(C(=O)NO)cc2)oc2ccccc12`, the cell viability amounted to 1.01%.

As for `C=CCSCC=C`, the cell viability turned out to be 97.3%.

With `CCCc1cc(OC)c2c(c1)OCO2`, the cell viability worked out at 90.2%.

Take `C[C@H](NC(=O)Cc1cc(F)cc(F)c1)C(=O)N[C@@H]1C(=O)N(C)c2ccccc2-c2ccccc21`: the cell viability was 101%.

Take `COC1=C(OC)C(=O)C(C/C=C(\C)CC/C=C(\C)CC/C=C(\C)CC/C=C(/C)CC/C=C(\C)CC/C=C(\C)CC/C=C(\C)CC/C=C(\C)CC/C=C(\C)CCC=C(C)C)=C(C)C1=O`: the cell viability turned out to be 85.7%.

For the compound `COc1c(C)c2c(c(O)c1C/C=C(\C)CCC(=O)O)C(=O)OC2` [Mycophenolic (Mycophenolate)], the cell viability stood at 42.4%.

Take `COc1c(C)c2c(c(O)c1C/C=C(\C)CCC(=O)O)C(=O)OC2`: the cell viability was determined as 44%.

On to `COc1c(C)c2c(c(O)c1C/C=C(\C)CCC(=O)OCCN1CCOCC1)C(=O)OC2` [Mycophenolate mofetil (CellCept)], for which the cell viability is 53%.

As to `C=C[C@@]1(C)CC(=O)[C@@]2(O)[C@](C)(O1)[C@@H](O)[C@@H](O)C1C(C)(C)CC[C@H](O)[C@@]12C` (stereo partly specified), the cell viability was 98.8%.

Turning to `COc1ccc(C(=O)O)c(O)c1OC`, the cell viability worked out at 97.8%.

Take `COc1ccc([C@H]2COc3c(ccc(O)c3OC)C2)c(OC)c1O`: the cell viability was found to be 116%.

Take `CC(C=CC(=O)NO)=CC(C)C(=O)c1ccc(N(C)C)cc1` (stereo unspecified) [Trichostatin A (TSA)]: the cell viability turned out to be 1.52%.

For `O=C(Cn1ccnc1[N+](=O)[O-])NCCO`, the cell viability was 94.5%.

Turning to `Cc1csc(-c2nnc(Nc3ccc(Oc4ncccc4-c4ccnc(N)n4)cc3)c3ccccc23)c1`, the cell viability was determined as 51.5%.

For `N=C1C=CC(=C(c2ccc(N)cc2)c2ccc(N)cc2)C=C1`, the cell viability worked out at 82.5%.

As to `CN(C)c1ccc(C(=C2C=CC(=[N+](C)C)C=C2)c2ccc(N(C)C)cc2)cc1`, the cell viability is 0.942%.

Take `CCCCCCCCCCCCCc1ccco1`: the cell viability is 97.1%.

In the case of `C[C@H](CCC(=O)O)[C@H]1CC[C@H]2[C@@H]3CC[C@@H]4CCCC[C@]4(C)[C@H]3CC[C@]12C`, the cell viability was found to be 98.9%.

As to `C[C@@H]1O[C@@H](O[C@H]2[C@H](O[C@H]3CC[C@@]4(C)[C@@H](CC[C@]5(C)[C@@H]4CC=C4[C@@H]6CC(C)(C)CC[C@]6(C(=O)O[C@@H]6O[C@H](CO[C@@H]7O[C@H](CO)[C@@H](O[C@@H]8O[C@@H](C)[C@H](O)[C@@H](O)[C@H]8O)[C@H](O)[C@H]7O)[C@@H](O)[C@H](O)[C@H]6O)CC[C@]45C)[C@]3(C)CO)OC[C@H](O)[C@@H]2O)[C@H](O)[C@H](O)[C@H]1O`, the cell viability is 89.5%.

With `COCC[n+]1c2c(n(Cc3cnccn3)c1C)C(=O)c1ccccc1C2=O` [YM155 (Sepantronium Bromide)], the cell viability was determined as 3.93%.

Turning to `CC(C)CCC[C@@H](C)[C@H]1CC[C@H]2[C@@H]3CC=C4CC(=O)CC[C@]4(C)[C@H]3CC[C@]12C`, the cell viability stood at 87.5%.

As for `COC(=O)c1c(OC)cc2c(c1C)Oc1c(Cl)c(O)c(Cl)c(C)c1C(=O)O2`, the cell viability is 107%.

In the case of `OC(Cn1cncn1)(Cn1cncn1)c1ccc(F)cc1F`, the cell viability worked out at 95.1%.

In the case of `Cc1c(NC(=O)OC[C@@H]2COCCN2)cn2ncnc(Nc3ccc4c(cnn4Cc4cccc(F)c4)c3)c12`, the cell viability came out at 119%.

Consider `C=C1C2CC[C@@]3(C)[C@H](c4ccoc4)OC(=O)C[C@]13O[C@H]1CC(=O)C(C)(C)[C@H](C(O)C(=O)OC)[C@@]21C` (stereo partly specified), for which the cell viability worked out at 99.4%.

As for `CC(C)C[C@H](NC(=O)CNC(=O)c1cc(Cl)ccc1Cl)B1OC(=O)C(CC(=O)O)(CC(=O)O)O1`, the cell viability was 1.16%.

As to `O=C(CNC(=O)c1ccc(Cl)cc1)NO`, the cell viability was found to be 107%.

`CC(C)C[C@H](NC(=O)CNC(=O)c1cc(Cl)ccc1Cl)B(O)O` [Ixazomib (MLN2238)]: the cell viability was determined as 1.39%.

As to `CC(=O)Oc1ccc2c(c1)CC[C@@H]1[C@@H]2CC[C@]2(C)[C@@H](OC(C)=O)CC[C@@H]12`, the cell viability stood at 87.5%.

For the compound `O=C(O)Cc1cc(I)c(Oc2cc(I)c(O)c(I)c2)c(I)c1`, the cell viability is 97.8%.

As for `CC(=O)O[C@@H]1C[C@H]2C(C)(C)C(=O)C=C[C@]2(C)[C@H]2CC[C@@]3(C)[C@H](c4ccoc4)OC(=O)[C@H]4O[C@]43[C@@]21C`, the cell viability is 82.8%.

With `COC1(C)CCC2OC2(C)CCC2C1CC2(C)C` (stereo unspecified), the cell viability is 102%.

On to `CC(C)=CCC[C@](C)(O)C1CC=C(C)CC1` (stereo partly specified), for which the cell viability is 105%.

As to `COc1cc2nccc(Oc3ccc(NC(=O)Nc4cc(C)on4)c(Cl)c3)c2cc1OC` [Tivozanib (AV-951)], the cell viability was found to be 31.8%.

For the compound `COc1cc2nccc(Oc3ccc(NC(=O)NC4CC4)c(Cl)c3)c2cc1C(N)=O` [E7080 (Lenvatinib)], the cell viability was found to be 58%.

Consider `O=C(Oc1cc(O)cc2c1C[C@@H](OC(=O)c1cc(O)c(O)c(O)c1)[C@@H](c1cc(O)c(O)c(O)c1)O2)c1cc(O)c(O)c(O)c1`, for which the cell viability is 104%.

As to `Cc1cc(O)c(C=O)c2c1C(=O)Oc1c(COC(=O)/C=C/C(=O)O)c(O)c(C(=O)O)c(C)c1O2`, the cell viability amounted to 104%.

As to `Cc1ccc2c(=O)c3cccc(CC(=O)O)c3oc2c1C`, the cell viability amounted to 99.8%.

Regarding `Cc1coc2c1C(=O)C(=O)c1c-2ccc2c1CCCC2(C)C`, the cell viability amounted to 118%.

With `C=C[C@@H](C1=CC(=O)C(OC)=C(OC)C1=O)c1ccccc1`, the cell viability stood at 8.05%.

In the case of `C=CC(C1=CC(=O)C(OC)=CC1=O)c1ccccc1` (stereo unspecified), the cell viability stood at 79.2%.

Regarding `C=CC(C1=CC(=O)C=CC1=O)c1ccccc1` (stereo unspecified), the cell viability was determined as 103%.

In the case of `CC1=C2C(O)C(=O)OC3CC4C(C)(C)C(=O)C=C[C@]4(C)C(CC1)[C@]23C` (stereo partly specified), the cell viability came out at 89.3%.

Turning to `CCCS(=O)(=O)Nc1ccc(F)c(C(=O)c2c[nH]c3ncc(-c4ccc(Cl)cc4)cc23)c1F` [Vemurafenib (PLX4032)], the cell viability worked out at 114%.

`COc1ncc(-c2ccc3nccc(-c4ccnnc4)c3c2)cc1NS(=O)(=O)c1ccc(F)cc1F`: the cell viability came out at 12.4%.

Turning to `COc1ccc2c(C)cc(=O)oc2c1`, the cell viability is 110%.

`COC(=O)CC1C(C)(C)C(OC(C)=O)[C@@H]2[C@@H](OC(C)=O)[C@]34O[C@@]2(O)[C@]1(C)C3CC[C@]1(C)C4=CC(=O)O[C@H]1c1ccoc1` (stereo partly specified): the cell viability worked out at 83.6%.

These data come from the supplement of paper PMC11150407.
